Assay results published in publication PMC11006913.
Where a chain is given by its changes, count along the chain named.

What was measured:
Experiment in all cases: PBM; 200 nM protein, PBS
Details in all cases: dsDNA, one strand shown
NKX2-4 [1] = target: T1, NKX2-4 (Homo sapiens, UniProt Q9H2Z4 175-261, P217L)
T1 sequence: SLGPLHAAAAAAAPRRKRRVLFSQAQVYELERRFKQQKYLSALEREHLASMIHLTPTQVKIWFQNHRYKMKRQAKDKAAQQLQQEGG

NKX2-4 [2] = target: T2, NKX2-4 (Homo sapiens, UniProt Q9H2Z4 175-261, T231S)
T2 sequence: T1 sequence with L43P, T57S

PAX4 [3] = target: T3, PAX4 (Homo sapiens, UniProt O43316 9-242, R200K)
T3 sequence: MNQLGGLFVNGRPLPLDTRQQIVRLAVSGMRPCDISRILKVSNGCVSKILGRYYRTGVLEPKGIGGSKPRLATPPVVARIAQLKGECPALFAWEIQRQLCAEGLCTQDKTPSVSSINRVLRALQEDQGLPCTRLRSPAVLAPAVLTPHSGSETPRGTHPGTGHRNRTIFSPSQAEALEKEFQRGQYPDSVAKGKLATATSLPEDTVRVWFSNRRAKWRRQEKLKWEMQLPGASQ

PAX4 [4] = target: T4, PAX4 (Homo sapiens, UniProt O43316 9-242)
T4 sequence: T3 sequence with K192R

NKX2-4 [5] = target: T5, NKX2-4 (Homo sapiens, UniProt Q9H2Z4 175-261)
T5 sequence: T1 sequence with L43P

HOXB6 [6] = target: HOXB6 (Homo sapiens, UniProt P17509 132-218, K202E)
HOXA2 [7] = target: HOXA2 (Homo sapiens, UniProt O43364 129-215, R185T)
ALX3 [8] = target: ALX3 (Homo sapiens, UniProt O95076 139-225, N203Q)
PAX4 [9] = target: T6, PAX4 (Homo sapiens, UniProt O43316 9-242, R200Q)
T6 sequence: T3 sequence with K192Q

HOXA2 [10] = target: HOXA2 (Homo sapiens, UniProt O43364 129-215, R185K)
PAX4 [11] = target: T7, PAX4 (Homo sapiens, UniProt O43316 9-242, F177V)
T7 sequence: T3 sequence with F169V, K192R

ALX3 [12] = target: ALX3 (Homo sapiens, UniProt O95076 139-225)
NKX2-4 [13] = target: T8, NKX2-4 (Homo sapiens, UniProt Q9H2Z4 175-261, R246Q)
T8 sequence: T1 sequence with L43P, R72Q

PAX4 [14] = target: T9, PAX4 (Homo sapiens, UniProt O43316 9-242, F177Y)
T9 sequence: T3 sequence with F169Y, K192R

PROP1 [15] = target: PROP1 (Homo sapiens, UniProt O75360 56-141)
PROP1 [16] = target: PROP1 (Homo sapiens, UniProt O75360 56-141, R99H)
ALX3 [17] = target: ALX3 (Homo sapiens, UniProt O95076 139-225, L168Q)
ALX3 [18] = target: ALX3 (Homo sapiens, UniProt O95076 139-225, L168V)
PROP1 [19] = target: PROP1 (Homo sapiens, UniProt O75360 56-141, F88S)
PAX4 [20] = target: T10, PAX4 (Homo sapiens, UniProt O43316 9-242, R227W)
T10 sequence: T3 sequence with K192R, R219W

HOXA2 [21] = target: HOXA2 (Homo sapiens, UniProt O43364 129-215, Y150S)
ALX3 [22] = target: ALX3 (Homo sapiens, UniProt O95076 139-225, N203S)
HOXA2 [23] = target: HOXA2 (Homo sapiens, UniProt O43364 129-215)
HOXB6 [24] = target: HOXB6 (Homo sapiens, UniProt P17509 132-218)
PRRX1 [25] = target: PRRX1 (Homo sapiens, UniProt P54821 80-166, F113S)
PRRX1 [26] = target: PRRX1 (Homo sapiens, UniProt P54821 80-166)
VAX1 [27] = target: VAX1 (Homo sapiens, UniProt Q5SQQ9 86-172)
VAX1 [28] = target: VAX1 (Homo sapiens, UniProt Q5SQQ9 86-172, T142I)
VAX1 [29] = target: VAX1 (Homo sapiens, UniProt Q5SQQ9 86-172, K157R)
PITX2 = PITX2 (Homo sapiens, UniProt Q99697 72-157)
NKX2-6 = target: T11, NKX2-6 (Homo sapiens, UniProt A6NCS4 118-204, R150C)
T11 sequence: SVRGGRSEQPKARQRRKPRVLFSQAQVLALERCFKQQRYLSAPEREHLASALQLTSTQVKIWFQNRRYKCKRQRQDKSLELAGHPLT

Sequence of ALX3 (Homo sapiens, UniProt O95076 139-225, N203S) (O95076 139-225 N203S): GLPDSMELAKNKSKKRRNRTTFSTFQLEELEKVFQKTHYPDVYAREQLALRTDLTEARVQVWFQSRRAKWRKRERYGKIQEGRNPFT
Sequence of ALX3 (Homo sapiens, UniProt O95076 139-225, L168Q) (O95076 139-225 L168Q): as the sequence (O95076 139-225 N203S) above, with L30Q, S65N counted along it
Sequence of ALX3 (Homo sapiens, UniProt O95076 139-225, L168V) (O95076 139-225 L168V): as the sequence (O95076 139-225 N203S) above, with L30V, S65N counted along it
Sequence of ALX3 (Homo sapiens, UniProt O95076 139-225) (O95076 139-225): as the sequence (O95076 139-225 N203S) above, with S65N counted along it
Sequence of HOXB6 (Homo sapiens, UniProt P17509 132-218) (P17509 132-218): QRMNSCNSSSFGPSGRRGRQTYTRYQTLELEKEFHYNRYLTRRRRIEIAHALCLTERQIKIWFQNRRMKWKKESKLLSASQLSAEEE
Sequence of ALX3 (Homo sapiens, UniProt O95076 139-225, N203Q) (O95076 139-225 N203Q): as the sequence (O95076 139-225 N203S) above, with S65Q counted along it
Sequence of HOXB6 (Homo sapiens, UniProt P17509 132-218, K202E) (P17509 132-218 K202E): as the sequence (P17509 132-218) above, with K71E counted along it
Sequence of PROP1 (Homo sapiens, UniProt O75360 56-141) (O75360 56-141): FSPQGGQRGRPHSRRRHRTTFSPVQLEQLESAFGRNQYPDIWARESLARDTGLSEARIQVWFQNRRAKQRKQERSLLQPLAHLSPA
Sequence of HOXA2 (Homo sapiens, UniProt O43364 129-215, R185T) (O43364 129-215 R185T): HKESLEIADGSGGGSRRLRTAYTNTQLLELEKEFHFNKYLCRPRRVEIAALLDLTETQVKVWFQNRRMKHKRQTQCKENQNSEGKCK
Sequence of PRRX1 (Homo sapiens, UniProt P54821 80-166, F113S) (P54821 80-166 F113S): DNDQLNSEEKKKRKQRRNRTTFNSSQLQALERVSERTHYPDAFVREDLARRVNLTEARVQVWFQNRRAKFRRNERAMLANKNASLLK
Sequence of HOXA2 (Homo sapiens, UniProt O43364 129-215, R185K) (O43364 129-215 R185K): as the sequence (O43364 129-215 R185T) above, with T57K counted along it
Sequence of VAX1 (Homo sapiens, UniProt Q5SQQ9 86-172) (Q5SQQ9 86-172): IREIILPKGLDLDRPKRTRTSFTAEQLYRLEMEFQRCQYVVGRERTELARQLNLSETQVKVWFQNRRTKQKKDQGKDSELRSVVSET
Sequence of HOXA2 (Homo sapiens, UniProt O43364 129-215) (O43364 129-215): as the sequence (O43364 129-215 R185T) above, with T57R counted along it
Sequence of HOXA2 (Homo sapiens, UniProt O43364 129-215, Y150S) (O43364 129-215 Y150S): as the sequence (O43364 129-215 R185T) above, with Y22S, T57R counted along it
Sequence of VAX1 (Homo sapiens, UniProt Q5SQQ9 86-172, K157R) (Q5SQQ9 86-172 K157R): as the sequence (Q5SQQ9 86-172) above, with K72R counted along it
Sequence of VAX1 (Homo sapiens, UniProt Q5SQQ9 86-172, T142I) (Q5SQQ9 86-172 T142I): as the sequence (Q5SQQ9 86-172) above, with T57I counted along it
Sequence of PROP1 (Homo sapiens, UniProt O75360 56-141, R99H) (O75360 56-141 R99H): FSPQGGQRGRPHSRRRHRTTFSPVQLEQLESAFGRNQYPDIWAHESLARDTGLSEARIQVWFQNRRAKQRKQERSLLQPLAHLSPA
Sequence of PRRX1 (Homo sapiens, UniProt P54821 80-166) (P54821 80-166): as the sequence (P54821 80-166 F113S) above, with S34F counted along it
Sequence of PROP1 (Homo sapiens, UniProt O75360 56-141, F88S) (O75360 56-141 F88S): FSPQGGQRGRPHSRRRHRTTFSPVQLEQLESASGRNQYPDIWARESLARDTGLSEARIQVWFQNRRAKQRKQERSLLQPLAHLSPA

CCCGGGCC
binding signal (NKX2-4 [1]): 9.16 upbm affinity estimate (log intensity, higher = more binding, comparable within an allelic series)
binding signal (NKX2-4 [2]): 8.94 upbm affinity estimate (log intensity, higher = more binding, comparable within an allelic series)
binding signal (PAX4 [3]): 9.02 upbm affinity estimate (log intensity, higher = more binding, comparable within an allelic series)
binding signal (PAX4 [4]): 9.01 upbm affinity estimate (log intensity, higher = more binding, comparable within an allelic series)
binding signal (NKX2-4 [5]): 9.18 upbm affinity estimate (log intensity, higher = more binding, comparable within an allelic series)
binding signal (HOXB6 [6]): 8.77 upbm affinity estimate (log intensity, higher = more binding, comparable within an allelic series)
binding signal (HOXA2 [7]): 7.21 upbm affinity estimate (log intensity, higher = more binding, comparable within an allelic series)
binding signal (ALX3 [8]): 7.64 upbm affinity estimate (log intensity, higher = more binding, comparable within an allelic series)
binding signal (PAX4 [9]): 9.07 upbm affinity estimate (log intensity, higher = more binding, comparable within an allelic series)
binding signal (HOXA2 [10]): 10.1 upbm affinity estimate (log intensity, higher = more binding, comparable within an allelic series)
binding signal (PAX4 [11]): 8.94 upbm affinity estimate (log intensity, higher = more binding, comparable within an allelic series)
binding signal (ALX3 [12]): 7.66 upbm affinity estimate (log intensity, higher = more binding, comparable within an allelic series)
binding signal (NKX2-4 [13]): 9.15 upbm affinity estimate (log intensity, higher = more binding, comparable within an allelic series)
binding signal (PAX4 [14]): 8.97 upbm affinity estimate (log intensity, higher = more binding, comparable within an allelic series)
binding signal (PROP1 [15]): 6.58 upbm affinity estimate (log intensity, higher = more binding, comparable within an allelic series)
binding signal (PROP1 [16]): 6.56 upbm affinity estimate (log intensity, higher = more binding, comparable within an allelic series)
binding signal (ALX3 [17]): 7.63 upbm affinity estimate (log intensity, higher = more binding, comparable within an allelic series)
binding signal (ALX3 [18]): 7.64 upbm affinity estimate (log intensity, higher = more binding, comparable within an allelic series)
binding signal (PROP1 [19]): 6.14 upbm affinity estimate (log intensity, higher = more binding, comparable within an allelic series)
binding signal (PAX4 [20]): 9.08 upbm affinity estimate (log intensity, higher = more binding, comparable within an allelic series)
binding signal (HOXA2 [21]): 10.2 upbm affinity estimate (log intensity, higher = more binding, comparable within an allelic series)
binding signal (ALX3 [22]): 7.61 upbm affinity estimate (log intensity, higher = more binding, comparable within an allelic series)
binding signal (HOXA2 [23]): 7.08 upbm affinity estimate (log intensity, higher = more binding, comparable within an allelic series)
binding signal (HOXB6 [24]): 8.77 upbm affinity estimate (log intensity, higher = more binding, comparable within an allelic series)

CGAGCTAG
binding signal (NKX2-4 [1]): 9.46 upbm affinity estimate (log intensity, higher = more binding, comparable within an allelic series)
binding signal (NKX2-4 [2]): 9.32 upbm affinity estimate (log intensity, higher = more binding, comparable within an allelic series)
binding signal (PRRX1 [25]): 9.63 upbm affinity estimate (log intensity, higher = more binding, comparable within an allelic series)
binding signal (NKX2-4 [5]): 9.31 upbm affinity estimate (log intensity, higher = more binding, comparable within an allelic series)
binding signal (NKX2-4 [13]): 9.21 upbm affinity estimate (log intensity, higher = more binding, comparable within an allelic series)
binding signal (PRRX1 [26]): 9.54 upbm affinity estimate (log intensity, higher = more binding, comparable within an allelic series)

ACCATTGA
binding signal (NKX2-4 [1]): 11.3 upbm affinity estimate (log intensity, higher = more binding, comparable within an allelic series)
binding signal (NKX2-4 [2]): 11.5 upbm affinity estimate (log intensity, higher = more binding, comparable within an allelic series)
binding signal (NKX2-4 [5]): 11.3 upbm affinity estimate (log intensity, higher = more binding, comparable within an allelic series)
binding signal (HOXB6 [6]): 9.55 upbm affinity estimate (log intensity, higher = more binding, comparable within an allelic series)
binding signal (NKX2-4 [13]): 11.5 upbm affinity estimate (log intensity, higher = more binding, comparable within an allelic series)
binding signal (HOXB6 [24]): 10.2 upbm affinity estimate (log intensity, higher = more binding, comparable within an allelic series)

ACTCTTAT
binding signal (NKX2-4 [1]): 12.2 upbm affinity estimate (log intensity, higher = more binding, comparable within an allelic series)
binding signal (NKX2-4 [2]): 12.5 upbm affinity estimate (log intensity, higher = more binding, comparable within an allelic series)
binding signal (NKX2-4 [5]): 12.1 upbm affinity estimate (log intensity, higher = more binding, comparable within an allelic series)
binding signal (NKX2-4 [13]): 12.5 upbm affinity estimate (log intensity, higher = more binding, comparable within an allelic series)

CCCGGCGC
binding signal (NKX2-4 [1]): 9.45 upbm affinity estimate (log intensity, higher = more binding, comparable within an allelic series)
binding signal (NKX2-4 [2]): 9.31 upbm affinity estimate (log intensity, higher = more binding, comparable within an allelic series)
binding signal (PAX4 [3]): 9.17 upbm affinity estimate (log intensity, higher = more binding, comparable within an allelic series)
binding signal (PAX4 [4]): 9.1 upbm affinity estimate (log intensity, higher = more binding, comparable within an allelic series)
binding signal (NKX2-4 [5]): 9.49 upbm affinity estimate (log intensity, higher = more binding, comparable within an allelic series)
binding signal (ALX3 [8]): 7.83 upbm affinity estimate (log intensity, higher = more binding, comparable within an allelic series)
binding signal (PAX4 [9]): 9.2 upbm affinity estimate (log intensity, higher = more binding, comparable within an allelic series)
binding signal (PAX4 [11]): 9.03 upbm affinity estimate (log intensity, higher = more binding, comparable within an allelic series)
binding signal (ALX3 [12]): 7.67 upbm affinity estimate (log intensity, higher = more binding, comparable within an allelic series)
binding signal (NKX2-4 [13]): 9.55 upbm affinity estimate (log intensity, higher = more binding, comparable within an allelic series)
binding signal (PAX4 [14]): 9.02 upbm affinity estimate (log intensity, higher = more binding, comparable within an allelic series)
binding signal (VAX1 [27]): 7.45 upbm affinity estimate (log intensity, higher = more binding, comparable within an allelic series)
binding signal (ALX3 [17]): 7.69 upbm affinity estimate (log intensity, higher = more binding, comparable within an allelic series)
binding signal (ALX3 [18]): 7.67 upbm affinity estimate (log intensity, higher = more binding, comparable within an allelic series)
binding signal (VAX1 [28]): 7.15 upbm affinity estimate (log intensity, higher = more binding, comparable within an allelic series)
binding signal (PAX4 [20]): 9.13 upbm affinity estimate (log intensity, higher = more binding, comparable within an allelic series)
binding signal (ALX3 [22]): 7.82 upbm affinity estimate (log intensity, higher = more binding, comparable within an allelic series)
binding signal (VAX1 [29]): 7.47 upbm affinity estimate (log intensity, higher = more binding, comparable within an allelic series)

GGTCCTCA
binding signal (NKX2-4 [1]): 11.5 upbm affinity estimate (log intensity, higher = more binding, comparable within an allelic series)
binding signal (NKX2-4 [2]): 11.9 upbm affinity estimate (log intensity, higher = more binding, comparable within an allelic series)
binding signal (NKX2-4 [5]): 11.5 upbm affinity estimate (log intensity, higher = more binding, comparable within an allelic series)

ACCCTTAC
binding signal (NKX2-4 [1]): 11.5 upbm affinity estimate (log intensity, higher = more binding, comparable within an allelic series)
binding signal (NKX2-4 [2]): 11.7 upbm affinity estimate (log intensity, higher = more binding, comparable within an allelic series)
binding signal (NKX2-4 [5]): 11.4 upbm affinity estimate (log intensity, higher = more binding, comparable within an allelic series)

AGCGGCCA
binding signal (NKX2-4 [1]): 9.69 upbm affinity estimate (log intensity, higher = more binding, comparable within an allelic series)
binding signal (NKX2-4 [2]): 9.47 upbm affinity estimate (log intensity, higher = more binding, comparable within an allelic series)
binding signal (NKX2-4 [5]): 9.64 upbm affinity estimate (log intensity, higher = more binding, comparable within an allelic series)
binding signal (PITX2): 8.04 upbm affinity estimate (log intensity, higher = more binding, comparable within an allelic series)
binding signal (NKX2-4 [13]): 9.57 upbm affinity estimate (log intensity, higher = more binding, comparable within an allelic series)

ACTCAAGT
binding signal (NKX2-4 [1]): 12.4 upbm affinity estimate (log intensity, higher = more binding, comparable within an allelic series)
binding signal (NKX2-4 [2]): 12.9 upbm affinity estimate (log intensity, higher = more binding, comparable within an allelic series)
binding signal (NKX2-4 [5]): 12.3 upbm affinity estimate (log intensity, higher = more binding, comparable within an allelic series)
binding signal (NKX2-6): 11.4 upbm affinity estimate (log intensity, higher = more binding, comparable within an allelic series)
binding signal (NKX2-4 [13]): 12.9 upbm affinity estimate (log intensity, higher = more binding, comparable within an allelic series)
